PubChem BioAssay AID1053115 (Broad Institute, 2014)
Measured potencies and affinities stand elsewhere. Activity calls are given as the source filed them.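 Rule for the calls: active = cytotoxic compounds whose fitted half-maximal concentration is at most twice the top valid tested dose; inconclusive = flat curve showing 30 to 70% signal loss, or poor fit; inactive = the rest.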

Assay: viability loss in A549 lung cells – cell-based, 24 h, CellTiter-Glo luminescence, cherry-picks, cytotoxicity control, dose response (AID 1053115)
Conditions: CellTiter-Glo ATP luminescence; series mostly up to 30 µM
With `CN(C)C(=O)c1ccc(-c2cccc(-c3nc(C(=O)NC4CCCC4)cc4c3[C@H](CCO)N([S@@](=O)C(C)(C)C)C4)c2)cc1` the outcome was “inactive”. With `CCCNC(=O)C[C@H]1CC[C@@H]2[C@@H](COc3ccc(NC(=O)CCC)cc3C(=O)N2C)O1` the outcome was “inactive”. In the case of `CN1c2ccc(C#Cc3cccnc3)cc2[C@@H]2[C@@H](CCN2C(=O)C2CCC2)[C@@H]1CO`, the outcome is reported as “inactive”. With `C[C@@H]1CN([C@@H](C)CO)S(=O)(=O)c2ccc(C#C[C@@H](C)O)cc2O[C@@H]1CN(C)Cc1ccccc1` the outcome was “inactive”. With `C[C@H](CO)N1C[C@H](C)[C@@H](CN(C)Cc2ccccc2)Oc2cc(C#C[C@@H](C)O)ccc2S1(=O)=O` the outcome was “inactive”. For `C[C@H](O)C#Cc1ccc2c(c1)O[C@H](CN(C)Cc1ccccc1)[C@@H](C)CN([C@@H](C)CO)S2(=O)=O`, the outcome was “inactive”. For `OC[C@H]1Nc2ccc(-c3cccc(F)c3)cc2[C@@H]2[C@H]1CCN2Cc1ccc(F)cc1`, the outcome was “inactive”. With `C[C@H](O)C#Cc1ccc2c(c1)O[C@H](CN(C)Cc1ccccc1)[C@@H](C)CN([C@H](C)CO)S2(=O)=O` the outcome was “inactive”. In the case of `C[C@@H]1CN([C@H](C)CO)S(=O)(=O)c2ccc(C#C[C@@H](C)O)cc2O[C@H]1CN(C)Cc1ccccc1`, the outcome is reported as “inactive”. In the case of `C[C@H](O)C#Cc1ccc2c(c1)O[C@@H](CN(C)Cc1ccccc1)[C@@H](C)CN([C@H](C)CO)S2(=O)=O`, the outcome is reported as “inactive”. For `C[C@H](O)C#Cc1ccc2c(c1)O[C@H](CN(C)Cc1ccccc1)[C@H](C)CN([C@H](C)CO)S2(=O)=O`, the outcome was “inactive”.
